# From PubChem BioAssay
# Hits are enriched below; roughly 6% of the tested compounds scored in any of these assays.
# D1 agonist – Allosteric Agonists of the Human D1 Dopamine Receptor: qHTS | D(1A) dopamine receptor (Homo sapiens), P21728 | HEK293 T-REx D1 cells, calcium flux, agonist mode | activation, % at 2 µM | 360,000 tested, 1% active | AID 504660, 2011; in the data active = activation above about 30%
# Target sequence (P21728 whole entry, looked up): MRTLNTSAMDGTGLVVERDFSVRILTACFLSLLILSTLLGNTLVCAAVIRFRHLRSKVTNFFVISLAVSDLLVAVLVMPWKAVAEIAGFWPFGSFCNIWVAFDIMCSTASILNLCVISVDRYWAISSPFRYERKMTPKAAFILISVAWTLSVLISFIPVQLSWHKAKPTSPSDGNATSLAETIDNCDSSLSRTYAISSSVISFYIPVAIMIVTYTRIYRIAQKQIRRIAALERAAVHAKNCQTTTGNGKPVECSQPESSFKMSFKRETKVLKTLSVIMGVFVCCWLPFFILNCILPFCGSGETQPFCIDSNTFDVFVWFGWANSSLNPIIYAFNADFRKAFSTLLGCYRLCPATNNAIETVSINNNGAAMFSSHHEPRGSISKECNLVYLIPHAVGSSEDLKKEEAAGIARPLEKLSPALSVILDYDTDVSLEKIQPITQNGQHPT
#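 Inducible HEK293 T-REx D1 cells, force-coupled to calcium signalling, were plated at 4000 cells/well with tetracycline and held overnight at 30 C. After no-wash calcium dye loading, compound-evoked calcium rise over 180 s flagged agonists.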
# D3 ag – qHTS of D3 Dopamine Receptor Agonist: qHTS; max activation, %; 410,000 tested, 0.58% active; D(3) dopamine receptor (Homo sapiens), P35462; AID 652048, 2013; D3R DiscoveRx beta-arrestin cells, luminescence, 90 min; in the data active = max activation above about 30%
#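 Cells at 1500/well, incubated overnight, then treated with pinned compounds (dopamine as control) for 90 min at 37 degrees C. DiscoveRx reagent added for 30 - 60 minutes at room temperature; luminescence read.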
# D1 antagonist – Antagonist of Human D 1 Dopamine Receptor: qHTS. HEK293 TREx D1 cells, calcium flux, dopamine EC80; hits give low values. activity change, negative = inhibition, % at 10 µM. 360,000 tested, 3.2% active. D(1A) dopamine receptor (Homo sapiens), P21728; in the data active = activity change below about -30%
#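 Antagonism measured as reduced calcium response to an EC80 dopamine addition following 180 s compound pre-read; cells were inducible HEK293 Trex D1 plated overnight at 30 C, read kinetically at 1 cycle/sec.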
# D3 antag – qHTS of D3 Dopamine Receptor Antagonist: qHTS. D(3) dopamine receptor (Homo sapiens), P35462. D3R cells, DiscoveRx beta-arrestin luminescence, antagonist mode; hits give low values. max response, negative = inhibition, %. 360,000 tested, 2.5% active. AID 652054, 2013; in the data active = max response below about -50%; inconclusive = no clear call, values can overlap the other calls
#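 Cells plated overnight at 1500 cells/well, then exposed to library compounds with dopamine controls for 90 minutes at 37 degrees C. DiscoveRx reagent added for 30–60 minutes at room temperature; luminescence read, quantitative HTS format.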
# D1 potentiator – Potentiators of Human D1 Dopamine Receptor: qHTS | D(1A) dopamine receptor (Homo sapiens), P21728 | HEK293 TREx D1 cells, calcium flux, dopamine EC20 potentiation | potentiation, % at 10 µM | 360,000 tested, 0.036% active; in the data active = potentiation above about 30%
# Numbers stand for hits; – = inactive; ? = inconclusive; · = no result given.
SMILES,D1 agonist,D3 ag,D1 antagonist,D3 antag,D1 potentiator
O=c1oc2ccccc2c(Cl)c1CN1CCCCC1,–,–,–,-76,–
CCS(=O)(=O)N1CCc2cc(C(=O)N3CCN(c4cccc(C(F)(F)F)c4)CC3)ccc21,–,–,–,·,–
Cc1cc(=O)n2c(C(=O)Nc3ccc(C)c(Cl)c3)c(C(=O)Nc3ccccc3)sc2n1,–,–,–,·,–
CC(/C=C/c1ccccc1)=N/NC(=O)c1cccc(Br)c1,–,–,–,-53,–
O=C(NCCSCc1ccco1)Nc1ccc(Cl)cc1,–,–,-30,–,–
Cc1ccc(N=CC=C2OC(C)(C)C(C)(C)O2)c(C)c1,–,–,-42,–,–
Cc1cc(/C=N/NC(=O)C(O)(c2ccccc2)c2ccccc2)c(C)n1-c1ccc(C(=O)O)cc1,–,–,–,–,–
COc1ccc(/C=C/C(=O)Nc2ccccc2C(=O)NCC(c2ccc(OC)cc2)N(C)C)cc1 (centres undefined),–,–,–,-96,–
CCOc1ccc(CCNC(=O)c2ccc(CS(=O)(=O)Cc3ccccc3Cl)o2)cc1OCC,–,–,–,·,–
Cc1ccc2occ(CC(=O)N(Cc3ccc(Cl)cc3)Cc3ccco3)c2c1,90,–,–,·,–
Oc1ccc(CNCC2COc3ccccc3O2)cc1 (centres undefined),–,–,–,-73,–
C=CCCC1CN(CCCC)S(=O)(=O)c2c(F)cccc2O1 (centres undefined),·,35,·,–,·
CCc1oc2ccccc2c1C(=O)c1cc(I)c(O)c(I)c1,·,–,·,·,·
COc1ccc2oc(C(=O)N3CCN(c4ncccn4)CC3)c(C)c2c1,–,–,–,–,–
CCOC(=O)CC1C(=O)NCCN1c1nc2c(C)cccn2c(=O)c1/C=C1\SC(=S)N(CC(C)C)C1=O (centres undefined),111,·,–,·,–
O=C(CBr)N1CCc2ccccc2C(c2ccccc2)C1 (centres undefined),–,–,–,–,–
Cc1ccc(/C=N/NC(=O)c2nnn(-c3nonc3N)c2-c2ccccc2)o1,34,–,–,–,–
COc1cccc(CNc2sc3c(c2C(=O)Nc2ccc(OC)cc2OC)CCC3)c1,–,–,–,·,–
COc1cccc(N2C(=O)CSC23C(=O)N(CC(=O)NCc2ccc(C)cc2)c2ccccc23)c1 (centres undefined),–,–,–,·,–
Cc1noc2ncnc(NCc3cccc(Cl)c3)c12,–,–,-35,·,–
S=C(Nc1ccc(Nc2ccccc2)cc1)NN1CCOCC1,–,–,–,–,–
Cc1cc(C)cc(Nc2cc(C(=O)NCc3ccccc3)c3ccccc3n2)c1,–,–,–,·,–
CCCN1C(=O)c2[nH]nc(-c3ccccc3O)c2C1c1ccc(OCc2ccccc2)c(OCC)c1 (centres undefined),–,–,–,·,–
COc1ccc(C2C(=O)N(C3CCC(C)CC3)CC(=O)N2Cc2ccc(C)cc2)cc1OC (centres undefined),–,–,–,·,–
CC1CN(CCOc2ccccc2C(C)C)CC(C)O1 (centres undefined),–,–,–,-69,–
SMILES,D1 agonist,D3 ag,D1 antagonist,D3 antag,D1 potentiator
CCOC(=O)c1cc2cc(OC)ccc2n1C1CCN(CCc2ccccc2)CC1,·,–,·,-109,·
CCn1c(C)cc(/C=C2\SC(=O)N(CC(=O)Nc3ccc(C)c(C)c3)C2=O)c1C,–,–,-38,–,–
COc1ccc(CNC2CCSc3ccccc32)cc1OC (centres undefined),–,–,-32.1,–,–
CC(=O)N1c2ccccc2CC1C(=O)NCc1cccc(Cl)c1 (centres undefined),–,–,–,·,–
O=C(CCN1CCc2ccccc2C1)c1ccc2c(c1)OCCO2,–,–,–,-88,–
O=C(c1cccc(S(=O)(=O)N2CCOCC2)c1)N(Cc1ccco1)Cc1cccs1,–,–,-56,–,–
c1ccc(CCNc2nnnn2-c2ccccc2)cc1,–,–,–,–,–
Cc1c(NC(=O)c2cc(-n3cnnc3)ccc2Cl)cccc1-c1nc2ccccc2o1,–,–,-44,–,–
COc1cc(Cl)c(NS(=O)(=O)c2ccc3c(c2)CC(C)N3C(=O)C2CCC2)c(OC)c1 (centres undefined),–,–,-31,·,–
Cc1cccc(C(=O)NCCc2csc(C)n2)c1,–,–,-85,–,–
CC1(Oc2cccc(C#N)c2)CCN(Cc2ccccc2OC(F)F)C1 (centres undefined),·,–,·,-89,·
COC(=O)C1=C(C)N(Cc2ccccc2)C(=NCc2cccc(Cl)c2)N[C@H]1c1cccc(F)c1,32,–,–,–,–
